Hits are enriched below; roughly 11% of the tested compounds scored in any of these assays.
FLuc inh: Firefly luciferase inhibition profiling of diverse chemical library using quantitative high-throughput screening. AID 1347043, 2019. 2.5% of 76,000 active. Potency, µM (top dose mostly 115 µM), usual class: inhibitors. Luciferin 4-monooxygenase (Photinus pyralis), P08659. purified P. pyralis luciferase, luminescence, biochemical; also: nearly all actives have a fitted effect of over 65% in size
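Purified 10nM P. pyralis luciferase with 10uM D-luciferin and 10uM ATP in 50mM Tris acetate pH 7.5, 10mM Mg acetate, 0.01% Tween-20, 0.05% BSA. qHTS titration; luminescence read by CCD imager.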
HEK cytotox: Cytotoxic Profiling in HEK 293 Cell Line of Diverse Libraries Using Quantitative High-Throughput Screening. HEK 293 viability, ATP luminescence (CellTiter-Glo), 48-72 h. Potency, µM (top dose mostly 115 µM), without a hit: at the top dose activity change, negative = cytotoxicity, most hits filed as inhibitors. 6.6% of 94,000 active; also: nearly all actives have a fitted effect of over 60% in size
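ATP-coupled CellTiter-Glo luminescence served as viability read-out, recorded 10 min after reagent addition at room temperature. HEK 293 cells, 250 cells/well, had been incubated with pintool-transferred compound for 48 or 72 hr at 37 degree Celsius.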
hNpr1 antagonist: Natriuretic polypeptide receptor (hNpr1) antagonism - Primary qHTS; Atrial natriuretic peptide receptor 1 (Homo sapiens), P16066; HEK293 hNpr1 GloSensor cGMP, ANP-stimulated luminescence; Potency, µM (doses to about 46.3 µM), for inactives: at the highest dose activity change, negative = inhibition, usual class: inhibitors; 1.6% of 76,000 active; AID 1347048, 2019; calls by dose curve; also: nearly all actives have a fitted effect of over 60% in size
Target sequence (P16066 whole entry, looked up): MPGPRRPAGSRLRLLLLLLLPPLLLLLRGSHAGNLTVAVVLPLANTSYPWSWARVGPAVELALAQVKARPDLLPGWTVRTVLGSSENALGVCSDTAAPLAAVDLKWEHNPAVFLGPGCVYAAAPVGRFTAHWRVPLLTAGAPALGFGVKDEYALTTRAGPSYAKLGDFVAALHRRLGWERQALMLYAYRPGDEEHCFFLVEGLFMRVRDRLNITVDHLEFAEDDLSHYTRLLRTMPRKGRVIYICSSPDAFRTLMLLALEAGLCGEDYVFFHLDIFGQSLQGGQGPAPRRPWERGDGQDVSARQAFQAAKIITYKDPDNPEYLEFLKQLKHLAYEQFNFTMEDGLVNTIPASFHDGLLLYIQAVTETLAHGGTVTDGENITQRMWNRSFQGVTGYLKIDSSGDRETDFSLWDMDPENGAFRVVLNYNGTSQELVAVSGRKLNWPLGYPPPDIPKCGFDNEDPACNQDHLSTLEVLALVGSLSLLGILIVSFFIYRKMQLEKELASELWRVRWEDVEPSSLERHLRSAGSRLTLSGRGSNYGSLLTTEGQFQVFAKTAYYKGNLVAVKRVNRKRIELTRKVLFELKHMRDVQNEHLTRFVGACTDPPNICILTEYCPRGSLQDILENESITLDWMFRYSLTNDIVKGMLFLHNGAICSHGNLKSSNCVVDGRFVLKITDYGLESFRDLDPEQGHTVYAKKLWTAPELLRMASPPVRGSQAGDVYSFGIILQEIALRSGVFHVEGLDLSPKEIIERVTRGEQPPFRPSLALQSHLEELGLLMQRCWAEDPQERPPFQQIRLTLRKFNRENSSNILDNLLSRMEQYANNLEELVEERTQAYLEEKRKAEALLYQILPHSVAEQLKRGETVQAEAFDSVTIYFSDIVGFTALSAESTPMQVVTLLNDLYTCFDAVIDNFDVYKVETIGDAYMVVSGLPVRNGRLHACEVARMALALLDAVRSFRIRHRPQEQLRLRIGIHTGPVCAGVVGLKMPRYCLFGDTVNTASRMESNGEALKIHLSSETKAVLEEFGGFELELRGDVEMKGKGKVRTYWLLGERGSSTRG
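HEK293 cells stably expressing human Npr1 and cGMP GloSensor pGS-40F, loaded 2 h with 2% GloSensor reagent, given compound 30 min at room temperature. Luminescence read before and 20 min after 0.1 nM hNppA.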
NIH3T3 tox: Cytotoxic Profiling in NIH 3T3 Cell Line of Diverse Libraries Using Quantitative High-Throughput Screening; NIH 3T3 viability, CellTiter-Glo ATP luminescence, 48-72 h; 4.3% of 94,000 active; AID 1345082, 2018; Potency, µM (doses to about 96.7 µM), for the others: at the highest dose activity change, negative = cytotoxicity, hits mostly inhibitors; also: nearly all actives have a fitted effect of over 55% in size
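Cells were seeded at 400 per well, treated with pin-transferred compound, and kept 48 or 72 hr at 37 °C before CellTiter-Glo addition and luminescence imaging of cellular ATP.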
Starred values were filed as active, the others as inactive; i = inactive; ? = inconclusive; / = not tested or not shown; [ ] = remark or other dose. Unless noted, calls follow the shape of the dose curve; as a rule, active = well fitted curve in the direction sought with a large enough effect; inconclusive = small, poorly fitted or top-dose-only effect, or another doubt; inactive = no such curve, though single readings can be large; an effect the other way counts as inactive or inconclusive. % is scaled to controls: 0 for no effect and ±100 for the full control effect; potency is read from the fitted curve at half-maximal effect.

SMILES	FLuc inh	HEK cytotox	hNpr1 antagonist	NIH3T3 tox
CCOC(=O)[C@@H]1CN(C(=O)NC2CCCC2)[C@H]2c3ccc(OC)cc3O[C@@H]12	/	50.1µM*	/	?
CCOC(=O)C1CCCN(C(=O)c2nc3sccn3c2-c2cccnc2)C1 (stereo unspecified)	/	3.0%	/	-3.3%
Cn1nc(C2CC2)n(C2CCN(C(=O)CC3CCCC3)CC2)c1=O	/	i	/	-15.5%
COc1ccc(CC(=O)N2CCCC(C(=O)N3CCC(N4CCOCC4=O)CC3)C2)cc1 (stereo unspecified)	/	1.9%	/	2.2%
COC(=O)[C@@H]1Cc2c([nH]c3ccccc23)[C@H]2C[C@@H](N3CCOCC3)C[C@@H](c3ccc(C(F)(F)F)cc3)N21	i	22.4µM*	4.2%	25.1µM*
Cc1ccc(-c2nnc3ccc(N(C)c4cccc(C)c4)nn23)nc1	i	56.2µM*	-1.0%[70.6 µM]	?
CNC(=O)[C@H]1C[C@H](Oc2ccccc2)CN1Cc1ccc(F)c(F)c1	i	?	-11.9%	-12.0%
COc1ccc(F)cc1-c1cccc(C(=O)NCCNC(=O)c2ccc(F)cc2)c1	/	35.5µM*	/	?
Cc1ccc(Nc2ccnc(N3CCCC3C(=O)NC3CC3)n2)cc1 (stereo unspecified)	/	?	/	-18.6%
O=C1COCC2(CN1Cc1ccccc1)CN(c1cccnc1)C2	i	-28.9%[172 µM]	-1.7%[70.6 µM]	89.1µM*
Cc1cc2cc(-c3c(C)noc3C)nc(NCC3CC3)c2o1	i	?	-3.8%[70.6 µM]	?
O=C(c1ccc(F)cc1)N1CCC(Cc2nc(C3CCOCC3)no2)CC1	i	?	?	?
Cc1cnc(C)n1C1CCN(S(=O)(=O)c2ccc(C#N)cc2)CC1	i	-13.1%	7.9%	-16.2%
O=C1COc2ccc(-c3ccc4c(c3)OCO4)nc2CN1Cc1ccc(C(F)(F)F)cc1	i	-39.3%	-19.1%	?
CCc1cccc(NC(=O)C2CCc3ncc(-c4ccsc4)n3C2)c1 (stereo unspecified)	i	44.7µM*	-4.5%	?
COc1ccccc1NC(=O)O[C@H]1COCCN(c2nc3ccccc3s2)C1	i	?	-7.8%[70.6 µM]	?
COc1ncccc1-c1cnc2[nH]cc(CC(=O)Nc3ccn(C)n3)c2c1	i	?	-11.0%[70.6 µM]	?
O=C(C[C@@H]1CCNC[C@@H]1Cc1cc(CSc2ccccc2)on1)N1CCN(c2ccccc2)CC1	i	?	-18.6%	25.1µM*
Cc1noc(C)c1-c1cc2c(cc(C)n2C)c(-c2cnn(C)c2)n1	i	?	-1.3%[70.6 µM]	39.8µM*
CC(C)CNC(=O)c1nc2sccn2c1-c1cccc(C#N)c1	/	-12.8%[172 µM]	/	-25.7%[138 µM]
COCC(=O)N1c2ccccc2CC1c1noc(C(C)C)n1 (stereo unspecified)	15.8µM*	i	5.0%	-0.1%
COc1ccc(C2CC(C(=O)NCc3ccccc3)CN(C(=O)C3CC3)C2)cc1OC (stereo unspecified)	i	?	-11.7%	?
COc1ccccc1-c1ccc(C(=O)N2CCC(C(=O)N3CCOCC3)CC2)cc1	/	i	/	i
COc1cc(-c2nc(-c3c(C)noc3C)cc3[nH]c(C)cc23)ccn1	i	89.1µM*	-16.7%[70.6 µM]	?
CC1CCCCN1CCCNC(=O)c1cc2c(s1)CN(C1CCCC1)C2 (stereo unspecified)	?	79.4µM*	-3.7%	?
SMILES	FLuc inh	HEK cytotox	hNpr1 antagonist	NIH3T3 tox
CC(C)c1ccc(CC(=O)N2CCCc3ncc(C(=O)NCCOc4ccccc4)cc32)cc1	?	39.8µM*	?	?
Cc1nc2ccc(Cc3nc(-c4cccnn4)no3)cc2[nH]1	i	-14.4%	1.7%	-13.7%
O=C(NCC1(COc2ccc(C(F)(F)F)cn2)C[C@@H](O)[C@@H](O)C1)c1cnccn1 (stereo partly specified)	i	-0.4%	7.6%	-1.5%
CC(=O)N1CCN(C(=O)C2CCN(C(=O)c3ccc(-c4cccs4)cc3)CC2)CC1	/	-15.2%	/	?
O=C(NC1CCCCC1)c1nc2sccn2c1-c1ccc(C(F)(F)F)cc1	/	?	/	39.8µM*
COc1ccc(-c2cc(C(=O)N3CCN(Cc4ccccc4)CC3)c3cnn(C)c3n2)cc1	/	35.5µM*	/	?
CC1=C(C(=O)OC(C)(C)C)C(c2ccc(Cl)cc2)N2C(CC(=O)N3CCCC3)=CSC2=N1 (stereo unspecified)	i	?	-26.3%	?
CCOc1cccc(CN2CCCC(COc3ccccc3C(=O)N3CCCC3)C2)c1 (stereo unspecified)	i	?	-3.2%	-27.2%
O=C(NCc1cccs1)c1ccc2nnc(-c3cc[nH]c3)n2c1	/	-24.4%[172 µM]	/	?
O=C(NCc1ccc(F)cc1)C1CCCN(Cc2cccc(-c3cccs3)c2)C1 (stereo unspecified)	/	39.8µM*	/	?
CS(=O)(=O)c1ccc(CN2CCOC[C@H]2c2ncc(-c3ccc(Cl)cc3)[nH]2)cc1	i	-29.7%[172 µM]	-10.0%[70.6 µM]	?
CN1c2cc(C(=O)Nc3ccc(Oc4ccccc4)cc3)ccc2C(=O)N2CCCCCC21 (stereo unspecified)	?	10µM*	?	?
CC1(c2ccccc2)N(Cc2ccc(O)cc2)C(=O)OC12CCN(Cc1c[nH]c3ccccc13)CC2 (stereo unspecified)	i	?	?	10µM*
CC1=C(C(=O)NC(C)(C)C)C(c2ccc(Cl)cc2)N2C(CC(=O)N3CCCC3)=CSC2=N1 (stereo unspecified)	i	?	-17.1%	44.7µM*
CC(=O)Nc1cccc(-c2cc(-c3ccncc3)c3cncn3c2)c1	i	?	-6.7%[70.6 µM]	?
COc1ccc(C(=O)N2CCCN(S(C)(=O)=O)c3ccccc32)c(C)c1	i	-5.8%	2.0%	-7.1%
CC(C)n1nc(OC(C)(C)C(=O)Nc2cccnc2)c2cc(CN3CCOCC3)ccc21	i	-25.6%[172 µM]	5.4%[70.6 µM]	28.2µM*
O=C(Nc1ccccc1)N1Cc2[nH]cnc2C[C@H]1c1nc(-c2ccc(Cl)cc2)no1	44.7µM*	100µM*	?	?
COc1ccc(Nc2cnc3ccc(-c4ccc(OC)c(OC)c4)nn23)cc1OC	?	89.1µM*	-4.1%[70.6 µM]	20µM*
Cc1ccc(-c2ncc(NC(=O)c3ccc(F)c(F)c3)cn2)cc1	i	8.5%	4.9%	i
COc1ccc(CN2CCc3nc(C(=O)NCc4ccncc4)oc3CC2)cc1OC	i	?	-23.9%[70.6 µM]	?
COc1ccc(OC)c(CN2CCNc3cc(-c4ccccc4)ncc3C2)c1	39.8µM*	112µM*	-6.2%[70.6 µM]	?

High-throughput results: PubChem BioAssay, National Center for Advancing Translational Sciences (NCATS)
